Hit rate of the full screen: of about 2,500 compounds, about 360 (14%) were called active. Only a sample is shown. A number with no mark means an inactive call.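 The calls were made as follows: active = signal-lowering compounds whose fitted half-maximal concentration AC50 is no higher than ten times their top tested concentration; inconclusive = flat curve with 30 to 70% inhibition, or poor fit; inactive = flat within 30%, signal increase, or AC50 above limit.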
Experiment: non-specific inhibitors of H2O2 luminol chemiluminescence – biochemical, luminescence, no ALR or DTT, cherry-pick, artefact control for ALR inhibitor project, dose response (AID 540356);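 as to activity change, negative = inhibition: 0% = median of neutral control wells and -100% = median of quercitin 100 µM wells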
Settings: HRP/H2O2 luminol luminescence counterscreen; series mostly up to 10 µM; activity change, negative = inhibition: at the top concentration

Point of comparison: `Cc1nc(C)c(CC(=O)N/N=C/c2ccc(O)cc2)c(=O)[nH]1`, “activity change, negative = inhibition” value -2.84%. Against it:
- Cc1cccc(Oc2ccc3c(c2)cc(C(=O)O)n3C)c1 — higher, -1.07%
- CN(CCCNC(=O)c1cccc(N2CCCC2=O)c1)c1ccccc1 — higher, -1.85%
- CN(CC(=O)N1CCN(c2ccccc2)CC1)S(=O)(=O)c1cnc[nH]1 — higher, -1%
- Fc1ccc(CN2C3=NCCN3c3ccccc32)cc1 — higher, -0.206%
- O=C1CS/C(=N/N=C/c2ccco2)N1Cc1ccc(F)cc1 — higher, -1.89%
- Cn1cccc1CC(=O)N/N=C/c1ccc([N+](=O)[O-])cc1 — higher, -1.17%
- O=C(NNc1c2ccccc2nc2ccccc12)c1ccc(O)cc1O — lower, -6.84%
- COc1cccc(/C=N/NC(=O)CC2C(=O)NN=C2C)c1O (stereo not drawn) — lower, -6.48%
- CCN(CC)c1ccc(/C=N/NC(=O)c2ccco2)c(O)c1 — higher, -2.67%
- CC(C)c1ccc(NC2CCCN(C(=O)CCCn3cncn3)C2)cc1 (stereo not drawn) — higher, -0.691%
- Cc1nc(C(F)(F)F)c(C(=O)O)cc1-c1nc(-c2ccccc2)cs1 — lower, -3.6%
- O=C(O)c1ccccc1C(=O)Nc1ccc(-c2csc(-c3ccccc3)n2)cc1 — higher, 1.08%
- Nc1nc(-c2ccc3ccccc3c2)cs1 — higher, 0.746%
- Cc1cc(-c2n[nH]c(=S)n2/N=C/c2ccc(Cl)c([N+](=O)[O-])c2)n[nH]1 — lower, -7.21%
- CN(C)c1ccc(/C=N/Nc2ccc(-n3ccnc3)nn2)cc1 — lower, -5.8%
- O=C(Nc1ccc(O)cc1)c1ccc(C(=O)c2ccccc2)o1 — higher, -0.476%
- Oc1ccc(/C(Cc2ccccn2)=N\Nc2ccccc2)c(O)c1 — lower, -13%
- Cc1ccc2nc(C)cc(N/N=C/c3ccccc3O)c2c1 — higher, -1.87%
- COc1ccc(-n2c(-c3ccc(OC)c(OC)c3)n[nH]c2=S)cc1 — lower, -7.41%
- COc1ccc(-c2n[nH]c(=S)n2-c2ccc(C)cc2)cc1OC — higher, -2.1%
- Cc1occc1C(=O)NCCCCc1ccccc1 — higher, -2.42%
- O=C(NCCCN1CCCC1)c1ccc2c(Cl)c3c(nc2c1)CCCC3 — higher, -1.03%
- Nc1ccc(CCc2ccc(N)cc2)cc1 — higher, 2.66%
- CC(C)Cc1nc2ccc(N)cc2[nH]1 — lower, -7.18%
- O=C(Nc1nnc(-c2cccnc2)o1)c1cccc([N+](=O)[O-])c1 — higher, 2.15%
- Nc1ccc(N2CCN(C(=O)c3ccco3)CC2)cc1 — lower, -15%
- COc1cc(/C=C2\SC(=Nc3ccccc3OC)NC2=O)ccc1O — lower, -10.1%
- O=C1NC(=O)/C(=C/c2cc3c(cc2Br)OCO3)S1 — lower, -2.95%
- COc1cc(/C=N/NC(=O)c2cccc(NC(=O)c3ccccc3)c2)ccc1O — lower, -4.89%
- COc1cc(C(=O)n2nc(C)cc2C)ccc1O — lower, -6.95%
- COc1cc(C(=S)N(C)C)ccc1O — lower, -16.8%
- C/C(=N\Nc1nc2ccccc2[nH]1)c1ccc2c(c1)OCO2 — higher, -0.401%
- CCN(CCCNC(=O)CNC(=O)Cn1cnc2ccccc2c1=O)c1ccccc1 — higher, -0.598%
- COc1ccccc1N1CCN(CCc2n[nH]c(=S)n2-c2ccccc2)CC1 — higher, -1.88%
- C(=C\c1nc2ccccc2[nH]1)/c1ccccc1 — higher, -1.61%
- C/C(=N\Nc1nc2ccccc2[nH]1)c1cccs1 — lower, -8.06%
- COc1ccc(N2CCN(C(=O)Cc3cccs3)CC2)cc1 — higher, -2.6%
- Cc1ccc(S(=O)(=O)NNC(=O)c2ccc3ccccc3n2)cc1 — lower, -12.9%
- CCn1c(-c2ccccc2O)n[nH]c1=S — higher, -2.43%
- Oc1ccc(Br)cc1-c1cc(-c2ccco2)[nH]n1 — lower, -3.86%
- Cc1c(NS(=O)(=O)c2ccccc2)cc(Cl)c(O)c1C — lower, -9.8%
- O=C(O)c1ccc(CSc2nc3ccc(NC(=O)c4ccccc4C(=O)O)cc3s2)cc1 — higher, -0.1%
- COc1cc(/C=N/NC(=O)CNC(=O)c2ccncc2)ccc1O — lower, -3.2%
- COc1cc(C(=O)N/N=C/c2cccc(Oc3ccccc3)c2)ccc1O — lower, -5.05%
- CC1(CCC(=O)N2CCCC(Nc3ccc(F)cc3)C2)CC1 (stereo not drawn) — lower, -2.92%
- S=c1[nH]nc(-c2ccco2)n1/N=C/c1ccccc1 — lower, -3.81%
- S=c1[nH]nc(-c2ccncc2)n1/N=C/C=C/c1ccccc1 — lower, -11.5%
- Cc1ccc(NC(=O)CN(c2ccc3c(c2)OCO3)S(=O)(=O)c2c(C)n[nH]c2C)cc1 — higher, -1.61%
- CC(c1ccc(F)cc1)n1c(-c2cccs2)n[nH]c1=S (stereo not drawn) — higher, -0.882%
- S=c1[nH]cc(-c2ccccc2)[nH]1 — lower, -10.6%
- Cc1ccc(N2C(=O)CC(NNC(=O)c3cccc(S(=O)(=O)N4CCCC4)c3)C2=O)cc1 (stereo not drawn) — higher, 0.793%
- COc1ccccc1N1CCN(S(=O)(=O)c2ccccc2)CC1 — higher, 5.49%
- CC(=O)N1CCN=C1SCc1cccc(F)c1 — higher, 0.475%
- COc1ccc(-c2csc(Nc3ccc(S(=O)(=O)Nc4cc(C)on4)cc3)n2)cc1 — lower, -8.72%
- CC(C(=O)NC1C=CS(=O)(=O)C1)N1C(=O)/C(=C\c2ccccc2)SC1=S (stereo not drawn) — higher, -1.27%
- O=C(O)CCCN1C(=O)/C(=C\c2ccc(-c3nc4ccccc4s3)o2)SC1=S — lower, -3.96%
- O=c1ccc(-c2n[nH]c(=S)n2-c2ccc(F)c(Cl)c2)n[nH]1 — higher, 2.95%
- CN(C)c1cccc(C(=O)NCc2ccccc2)c1 — higher, 2.16%
- CC(=O)c1ccc(S(=O)(=O)N2CCNC(=O)C2)cc1 — higher, 0.022%
- COC(=O)Nc1ccc(S(=O)(=O)N2CCC(C(=O)N(C)C3CCCCC3)CC2)cc1 — lower, -4.36%
- COc1ccc(N2CCN(C(=O)CCNS(=O)(=O)c3ccccc3)CC2)cc1 — higher, -0.005%
- COc1ccccc1NC(=O)Nc1ncccc1C — lower, -3.86%
- Cc1ccc(-c2cnc(SCCNC(=O)c3ccco3)[nH]2)cc1 — lower, -8.49%
- Cc1cccc(-n2c(-c3ccoc3C)n[nH]c2=S)c1 — lower, -11.9%
- CCN(CC)c1ccc(C2CC(=O)Nc3cc(OC)c(OC)cc32)cc1 (stereo not drawn) — higher, -0.735%
- C/C(=N\NC(=O)c1ccncc1)c1ccc(N(C)C)cc1 — higher, -1.54%
- C/C(=N\NC(=O)c1cccc(N/N=C(\C)c2ccncc2)c1)c1ccncc1 — higher, -0.18%
- Cc1cc(S(=O)(=O)N2CCN(c3ccccc3O)CC2)c(C)s1 — higher, -1.49%
- COc1cc(-c2csc(CCn3nc(C)cc3C)n2)cc(OC)c1OC — higher, -1.1%
- C=CCn1c(-c2cccc([N+](=O)[O-])c2)n[nH]c1=S — lower, -6.54%
- C=CCn1c(-c2ccc(N)cc2)nc2ccccc21 — higher, -1.15%
- CC(C)c1ccc(NC(=O)Cc2c(C(=O)O)n(C)c3ccccc23)cc1 — lower, -6.86%
- CCc1ccc(NCc2ccc(OC)c(Cn3ccnc3)c2)cc1 — higher, 0.244%
- O=C(N/N=C/c1cccc(O)c1)N/N=C/c1cccc(O)c1 — lower, -15%
- CCN(CC)c1ccc(/C=N\NC(N)=O)cc1 — lower, -3.71%
- Cc1ccc(NC(=O)CCC(=O)N/N=C/c2ccc(O)cc2)cc1 — lower, -3.47%
- CN(C)c1ccc(/C=N/NC(=O)CCC(=O)NCc2ccccc2)cc1 — higher, 1.49%
- O=C(CCN1CCN(C(c2ccccc2)c2ccccc2)CC1)N/N=C/c1ccc(O)cc1 — lower, -4.67%
- O=C(Cn1cc(C(F)(F)F)ccc1=O)N/N=C/c1ccc(O)cc1 — lower, -3.05%
- O=C(Cn1cnc2ccccc21)N/N=C/c1ccccn1 — higher, -0.451%
- COc1ccc(C2SCC(=O)N2c2ccc(F)cc2)cc1 (stereo not drawn) — higher, 0.747%
- NNC(=O)c1cc(-c2ccccc2)sc1N — higher, -1.19%
- Cc1cc(C)cc(N2C(=O)CSC2c2ccccn2)c1 (stereo not drawn) — lower, -4.34%
- COc1cc(/C=N\NC(=O)c2ccc(-c3ccccc3)cc2)cc(OC)c1O — higher, -2.4%
- CC(NC(=O)c1ccccc1)C(=O)N/N=C/c1ccc(O)cc1 (stereo not drawn) — lower, -7.56%
- Cn1nc(-c2ccc(Cl)cc2)c2cc(C(=O)NCCCN3CCCC3)sc21 — higher, -0.462%
- CCn1c(-c2ccc(Cl)cc2)n[nH]c1=S — lower, -8.41%
- S=c1[nH]nc(-c2ccc(Cl)cc2)n1-c1ccc(Cl)cc1 — lower, -8.06%
- Cc1cccc(N2CC(C(=O)Nc3ccccc3N3CCCC3)CC2=O)c1C (stereo not drawn) — lower, -8.55%
- COc1ccc(CC(=O)N2CCN=C2SCc2ccc([N+](=O)[O-])cc2)cc1 — higher, -0.324%
- CCN(CCNC(=O)C1CCN(S(=O)(=O)c2cccc3nsnc23)CC1)c1ccccc1 — higher, -0.842%
- COc1ccc(C2NC(=O)CS2)cc1OC (stereo not drawn) — higher, 7.69%
- COc1ccc(/C=N/NC(=O)CCn2nc(C)cc2C)cc1O — lower, -8.19%
- COc1ccc(/C=N\NC(=O)CCN2CCN(c3ccccc3)CC2)cc1OC — higher, 0.672%
- O=C(NCc1ccccn1)c1ccc2c(c1)N(Cc1ccccc1)CCS2 — higher, 0.248%
- COc1ccc(N2CCN(C(=O)CCNC(=O)c3ccc(C(C)(C)C)cc3)CC2)cc1 — higher, -1.79%
- Clc1nnc(N2CCCCC2)c2ccccc12 — higher, -0.603%
- CC(C)c1ccc(NC2CCCN(C(=O)c3cc(C(C)C)nc(N)n3)C2)cc1 (stereo not drawn) — higher, -1.39%
- Cc1cc(O)c(Sc2ncn[nH]2)cc1NS(=O)(=O)c1ccc(Cl)cc1 — lower, -11.3%
- Cc1cc(C(=O)N2CCCC(Nc3ccc(C(C)C)cc3)C2)nn1C (stereo not drawn) — lower, -3.19%
- Cc1ccc(S(=O)(=O)Nc2cc(C)c(O)cc2C)cc1 — lower, -3.78%

In the case of `CC1C(=O)NN=C1C(=O)N/N=C\c1ccc(O)cc1O` (stereo not drawn), the AC50 is reported as 8.82 µM (active).
For `Oc1ccc(-c2nc(-c3ccc(O)c(O)c3)cs2)cc1`, the AC50 was 6.17 µM (active).
For `CCN(CC)c1ccc(NC(=O)c2ccc(Br)o2)cc1`, the AC50 was over 10 µM.
For `O=C1NC(=O)/C(=C\c2ccc(O)cc2O)S1`, the AC50 was 7.54 µM (active).
With `C/C(=C\c1ccc(N)cc1)c1nc2ccccc2[nH]1` the AC50 was 6.64 µM (active).
With `COc1cc(/C(C)=N/NC(=O)Cc2c(C)[nH][nH]c2=O)ccc1O` the AC50 was 5.67 µM (active).
With `S=c1nccc(-c2cccs2)[nH]1` the AC50 was 3.95 µM (active).
With `Fc1ccc(-c2ccnc(=S)[nH]2)cc1` the AC50 was 2.78 µM (active).
For `C/C(=N\NC(=O)c1ccc(N/N=C(\C)c2ccncc2)cc1)c1ccncc1`, the AC50 was 7.62 µM (active).
For `O=C(C[n+]1ccccc1)N/N=C/c1ccc(O)cc1`, the AC50 was 6.56 µM (active).
For `O=C(CCn1cnc2ccccc21)N/N=C/c1ccc(O)cc1`, the AC50 was 9.88 µM (active).
With `O=C(CC(=O)N/N=C/c1ccc(O)cc1)N/N=C/c1ccc(O)cc1` the AC50 was 2.72 µM (active).
For `CC12CCC(C(=O)N/N=C/c3ccc(O)cc3)(OC1=O)C2(C)C` (stereo not drawn), the AC50 was 8.23 µM (active).
In the case of `COc1cc(/C=N/NC(=O)CCN2CCCCC2)ccc1O`, the AC50 is reported as 8.16 µM (active).
In the case of `CC(C)c1ccc(S(=O)(=O)Nc2ccc(O)c(Sc3ncn[nH]3)c2)cc1`, the AC50 is reported as 9.35 µM (active).
With `Cc1ccc(S(=O)(=O)Nc2ccc(O)c(Sc3ncn[nH]3)c2)cc1` the AC50 was 10.4 µM (active).

Source: PubChem BioAssay AID540356 (Broad Institute, 2011)
